Laboratory results taken from PubChem BioAssay (EPA / NIEHS).
Where “and” joins values, the source holds several entries; their conditions need not be identical. Equal values may be shown once. Where a structure was tested more than once in an assay, its records may differ in their call. Calls of active or inactive are those of the source. Rule for the calls: active = hit-call score of the fitted dose curve at least 0.9, where 1 is the maximum; inactive = score below 0.9.

read-out: Intercellular Adhesion Molecule 1 (ICAM1), ICAM1 (gene 3383); experiment: BSK_hDFCGF_ICAM1: BioMAP Diversity Plus: hDFCGF Assay for Intercellular Adhesion Molecule 1 (ICAM1) Biomarker Activity (AID 2284287); conditions: primary human foreskin fibroblasts
Experimental: BSK_hDFCGF is a cell-based, multiplexed-readout assay that uses foreskin fibroblast, a human skin primary cell, with measurements taken at 24 hours after chemical dosing in a 96-well plate.BSK_hDFCGF_ICAM1 is an assay component measured in the BSK_hDFCGF assay. It measures ICAM-1 antibody related to regulation of gene expression using ELISA technology.Data from the assay component BSK_hDFCGF_ICAM1 was analyzed at the endpoint, BSK_hDFCGF_ICAM1, in the positive analysis fitting direction relative to DMSO as the negative control and baseline of activity. Using a type of binding reporter, gain or loss-of-signal activity can be used to understand protein changes. To generalize the intended target to other relatable targets, this assay endpoint is annotated to the 'cell adhesion molecules' intended target family, where the subfamily is 'Immunoglobulin CAM'.
The levels of cell surface (or secreted, indicated by the prefix "s") biomarker endpoints were measured by ELISA. Overt cytotoxicity to cells in confluent adherent cultures (all systems other than the BT system) was assessed by measuring total protein levels using sulforhodamine B (SRB) staining in parallel cultures at the time of biomarker measurements, indicated as SRB endpoints. For proliferation assays for adherent cell types, individual cell types are cultured at sub-confluence and relative cell numbers quantified by SRB staining at time points optimized for each system (48 h: 3C and CASM3C systems; 72 h: BT and HDF3CGF systems; 96 h: SAg system). SRB was performed by staining cells with 0.1% SRB after fixation with 10% TCA and reading wells at 560 nm.Viability and proliferation of PBMC (T cells) was quantified by Alamar Blue reduction for the SAg and BT systems. For PBMC viability (referred to as PBMC Cytotoxicity within the assay endpoint names), cells were plated (75,000/well in a 96-well plate) and then chemical samples added for 1 h before addition of activators, SEB and TSST-1 (20 ng/mL final concentration each). Cells were incubated for 90 h. Then, Alamar Blue (20 uL/well) (Invitrogen, Cat DAL1100) was added for 6 h, and the plates were read with a fluorescence microplate reader at 546/580 nm (excitation/emission). For PBMC proliferation, cells were plated and activated as above but incubated for only 16 h prior to addition of Alamar Blue. Plates were read after 6 h.

| SMILES | outcome | AC50 |
| --- | --- | --- |
| FC(F)(F)C(F)(C(F)(F)F)C(F)(F)C(F)(F)CC1CO1 (configuration not stated) | inactive |  |
| C=CC(=O)OCC(F)(F)C(F)F |  | 43.5 µM (active) and 29.6 µM (active) |
| NC(=O)C(F)(F)C(F)(F)F | inactive |  |
| O=C(O)C(F)(OC(F)(F)C(F)(F)C(F)(F)F)C(F)(F)F (configuration not stated) | inactive |  |
| CC(O)C(F)(F)C(F)(F)F (configuration not stated) | inactive |  |
| OCC(F)(F)OC(F)(F)C(F)(F)OC(F)(F)C(F)(F)OC(F)(F)CO | inactive | 33.8 µM (active) |
| OCC(F)(F)OC(F)(F)C(F)(F)OC(F)(F)CO | inactive |  |
| O=S(=O)(F)C(F)(F)C(F)(F)C(F)(F)C(F)(F)C(F)(F)C(F)(F)C(F)(F)C(F)(F)F | inactive |  |
| O=C(O)C(F)(F)C(F)(F)C(=O)O | inactive |  |
| O=C(O)C(F)(F)OC(F)(F)C(F)(F)OC(F)(F)F | inactive |  |
| O=C(O)C=CC(F)(C(F)(F)F)C(F)(F)F | inactive |  |
| OCC(F)(F)OC(F)(F)C(F)(F)OC(F)(F)C(F)(F)OC(F)(F)F | inactive | 19.2 µM (active) |
| O=C(O)C(F)(F)OC(F)(F)C(F)(F)OC(F)(F)C(=O)O | inactive |  |
| COC(=O)C(F)(F)C(F)(F)OC(F)(C(F)(F)F)C(F)(F)OC(F)=C(F)F (configuration not stated) | inactive |  |
| COP(=O)(CCC(=O)NCO)OC | inactive |  |
